# Assay results: PubChem BioAssay (NCI)
# About 79,000 compounds went through this panel and 15% of them were active in at least one assay; those are over-represented in the sample as a whole. Values without a mark were called inactive. The source made the active and inactive calls. Rule as the data show it: active = growth inhibition above about 70%; inactive = the rest.
# Columns and labels:
# [1] = NCI Yeast Anticancer Drug Screen. Data for the mlh1 strain (AID 171);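 also: 0% = growth of vehicle-treated control cultures of the same strain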; conditions: S. cerevisiae mlh1 strain growth inhibition, stronger effect = higher value
# In short: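 Steps: expose the defined-mutant yeast strain to compound; expose a parallel culture to vehicle; measure growth; express compound effect as inhibition relative to the vehicle culture.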
# [2] = NCI Yeast Anticancer Drug Screen. Data for the mlh1 rad18 strain (AID 175); conditions: S. cerevisiae mlh1 rad18 strain growth inhibition, stronger effect = higher value
# In short: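 Test agents were incubated with a yeast strain of defined genotype (DNA damage repair defect). Inhibition of growth was derived by comparison with vehicle-exposed cultures.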
# [3] = NCI Yeast Anticancer Drug Screen. Data for the rad18 strain (AID 177); conditions: S. cerevisiae rad18 mutant growth inhibition, stronger effect = higher value
# In short: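 A genetically defined yeast mutant impaired in DNA damage repair was treated with test compounds, then its growth was measured against cultures receiving vehicle alone.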
# [4] = NCI Yeast Anticancer Drug Screen. Data for the rad52 strain (AID 147);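 also: 0% = growth of vehicle-treated control cultures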; conditions: S. cerevisiae rad52 mutant growth inhibition, stronger effect = higher value
# In short: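 Screen used a yeast mutant impaired in DNA repair. After compound exposure, growth was measured. Values reflect inhibition compared with vehicle-treated cells.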
# [5] = NCI Yeast Anticancer Drug Screen. Data for the wt1 strain (AID 149);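 also: 0% = growth of vehicle-treated wt1 cultures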; conditions: S. cerevisiae wt1 strain (SPY 50644) growth inhibition, stronger effect = higher value
# In short: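 Yeast wt1 strain exposed to compounds; growth inhibition measured relative to vehicle-treated controls.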
# [6] = NCI Yeast Anticancer Drug Screen. Data for the rad50EPP+ strain (AID 151);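 also: 0% = growth of vehicle-treated control cultures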; conditions: S. cerevisiae rad50 mutant strain, stronger effect = higher value
# In short: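 Exposing the rad50EPP+ strain to each compound, growth was compared with vehicle-only cultures to give inhibition.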
# [7] = NCI Yeast Anticancer Drug Screen. Data for the rad50 strain (AID 155);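 also: 0% = growth of vehicle-only cultures of the same strain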; conditions: S. cerevisiae rad50 strain growth inhibition, stronger effect = higher value
# In short: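 Yeast carrying a defined DNA repair defect were exposed to test compounds, and growth was compared with vehicle-treated controls to give percent inhibition.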
# [8] = NCI Yeast Anticancer Drug Screen. Data for the mec2-1 strain (AID 157); conditions: S. cerevisiae mec2-1 strain, stronger effect = higher value
# In short: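 Readout is yeast growth inhibition, normalised to vehicle-treated controls, in the mec2-1 strain exposed to compound.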
# [9] = NCI Yeast Anticancer Drug Screen. Data for the rad14 strain (AID 159);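 also: 0% = growth of vehicle-treated control cultures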; conditions: S. cerevisiae rad14 strain growth inhibition, stronger effect = higher value
# In short: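 Yeast cells carrying a defined DNA-repair defect were exposed to compounds, and growth inhibition was calculated relative to vehicle-treated control cultures.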
# [10] = NCI Yeast Anticancer Drug Screen. Data for the sgs1 mgt1 strain (AID 161);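 also: 0% = growth of cultures given vehicle only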; conditions: S. cerevisiae sgs1 mgt1 strain, stronger effect = higher value
# In short: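 This yeast growth screen uses a strain with defined DNA-repair lesions; compound-treated growth is compared with vehicle-treated growth.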
# [11] = NCI Yeast Anticancer Drug Screen. Data for the CLN2oe strain (AID 163);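 also: 0% = growth of vehicle-only control cultures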; conditions: S. cerevisiae CLN2oe strain, stronger effect = higher value
# In short: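 Values reflect how much compound exposure reduced yeast growth, referenced to vehicle-exposed cells. Assay organism is a strain with a defined genetic change affecting cell-cycle control.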
# [12] = NCI Yeast Anticancer Drug Screen. Data for the cln2 rad14 strain (AID 165);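 also: 0% = growth equal to vehicle treated cultures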; conditions: S. cerevisiae cln2 rad14 strain, stronger effect = higher value
# In short: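 Relative to vehicle controls, growth inhibition of compound-treated cln2 rad14 yeast was recorded.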
# [13] = NCI Yeast Anticancer Drug Screen. Data for the bub3 strain (AID 167); conditions: S. cerevisiae bub3 mutant strain, stronger effect = higher value
# In short: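 Compounds were applied to a genetically altered yeast strain carrying a cell-cycle control defect. Growth inhibition was scored against vehicle-treated controls.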
# [14] = NCI Yeast Anticancer Drug Screen. Data for the wt2 strain (AID 169);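 also: 0% = growth of vehicle-treated yeast cultures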; conditions: S. cerevisiae wt2 strain growth inhibition, stronger effect = higher value
# In short: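 Values express reduction in yeast growth under compound treatment, referenced to vehicle-treated cells.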
# [15] = NCI Yeast Anticancer Drug Screen. Data for the sgs1 strain (AID 173);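 also: 0% = growth of vehicle-only control cultures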; conditions: S. cerevisiae sgs1 mutant, stronger effect = higher value
# In short: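 Treat defined-mutant yeast with compound; measure growth; calculate inhibition relative to vehicle-treated cells.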
# [16] = at 5.0 µM (retest, dose inferred, filed as 0.5)
# [17] = at 50.0 µM (retest, dose inferred, filed as 5.0)
smiles,measurement,setting,value
CN(C)CCNC(=Cc1ccc2ccccc2[n+]1C)NCCN(C)C,growth inhibition,[1]; at 1.2 µM,0%
same,growth inhibition,[1]; at 3.7 µM,-2%
same,growth inhibition,[1]; at 11.0 µM,1%
same,growth inhibition,[1]; at 33.0 µM,0%
same,growth inhibition,[1]; at 100.0 µM,0%
same,growth inhibition,[2]; [16],-4%
same,growth inhibition,[2]; [17],47%
same,growth inhibition,[2]; at 50.0 µM,34%
same,growth inhibition,[3]; at 1.2 µM,-2%
same,growth inhibition,[3]; at 3.7 µM,-4%
same,growth inhibition,[3]; at 11.0 µM,0%
same,growth inhibition,[3]; at 33.0 µM,-2%
same,growth inhibition,[3]; at 100.0 µM,-1%
Fc1ccc(Nc2ccc3ccccc3c2)cc1,growth inhibition,[4]; at 1.2 µM,-1%
same,growth inhibition,[4]; at 3.7 µM,-2%
same,growth inhibition,[4]; at 11.0 µM,-3%
same,growth inhibition,[4]; at 33.0 µM,17%
same,growth inhibition,[4]; at 100.0 µM,78% (active)
same,growth inhibition,[5]; at 1.2 µM,-1%
same,growth inhibition,[5]; at 3.7 µM,0%
same,growth inhibition,[5]; at 11.0 µM,-2%
same,growth inhibition,[5]; at 33.0 µM,21%
same,growth inhibition,[5]; at 100.0 µM,41%
same,growth inhibition,[6]; at 1.2 µM,-3%
same,growth inhibition,[6]; at 3.7 µM,-3%
same,growth inhibition,[6]; at 11.0 µM,-1%
same,growth inhibition,[6]; at 33.0 µM,4%
same,growth inhibition,[6]; at 100.0 µM,7%
same,growth inhibition,[7]; at 1.2 µM,-6%
same,growth inhibition,[7]; at 3.7 µM,-48%
same,growth inhibition,[7]; [16],-1%
same,growth inhibition,[7]; at 11.0 µM,8%
same,growth inhibition,[7]; at 33.0 µM,4%
same,growth inhibition,[7]; [17],64%
same,growth inhibition,[7]; at 50.0 µM,91% (active)
same,growth inhibition,[7]; at 100.0 µM,89% (active)
same,growth inhibition,[8]; at 1.2 µM,-1%
same,growth inhibition,[8]; at 3.7 µM,0%
same,growth inhibition,[8]; [16],-2%
same,growth inhibition,[8]; at 11.0 µM,-3%
same,growth inhibition,[8]; at 33.0 µM,25%
same,growth inhibition,[8]; [17],84% (active)
same,growth inhibition,[8]; at 50.0 µM,90.2% (active)
same,growth inhibition,[8]; at 100.0 µM,93% (active)
same,growth inhibition,[9]; at 1.2 µM,-1%
same,growth inhibition,[9]; at 3.7 µM,2%
same,growth inhibition,[9]; at 11.0 µM,2%
same,growth inhibition,[9]; at 33.0 µM,55%
same,growth inhibition,[9]; at 100.0 µM,97% (active)
same,growth inhibition,[10]; [16],-4%
same,growth inhibition,[10]; [17],86% (active)
same,growth inhibition,[10]; at 50.0 µM,91.2% (active)
same,growth inhibition,[11]; at 1.2 µM,2%
same,growth inhibition,[11]; at 3.7 µM,-2%
same,growth inhibition,[11]; at 11.0 µM,-1%
same,growth inhibition,[11]; at 33.0 µM,-11%
same,growth inhibition,[11]; at 100.0 µM,44%
same,growth inhibition,[12]; [16],-3%
same,growth inhibition,[12]; [17],67%
same,growth inhibition,[12]; at 50.0 µM,92.1% (active)
same,growth inhibition,[13]; at 1.2 µM,0%
same,growth inhibition,[13]; at 3.7 µM,-7%
same,growth inhibition,[13]; [16],0%
same,growth inhibition,[13]; at 11.0 µM,-6%
same,growth inhibition,[13]; at 33.0 µM,-9%
same,growth inhibition,[13]; [17],12%
same,growth inhibition,[13]; at 50.0 µM,92.8% (active)
same,growth inhibition,[13]; at 100.0 µM,88% (active)
same,growth inhibition,[14]; at 1.2 µM,-1%
same,growth inhibition,[14]; at 3.7 µM,8%
same,growth inhibition,[14]; at 11.0 µM,-1%
same,growth inhibition,[14]; at 33.0 µM,44%
same,growth inhibition,[14]; at 100.0 µM,91% (active)
same,growth inhibition,[1]; at 1.2 µM,0%
same,growth inhibition,[1]; at 3.7 µM,0%
same,growth inhibition,[1]; at 11.0 µM,-2%
same,growth inhibition,[1]; at 33.0 µM,44%
same,growth inhibition,[1]; at 100.0 µM,90% (active)
same,growth inhibition,[15]; at 1.2 µM,-2%
same,growth inhibition,[15]; at 3.7 µM,0%
same,growth inhibition,[15]; at 11.0 µM,2%
same,growth inhibition,[15]; at 33.0 µM,63%
same,growth inhibition,[15]; at 100.0 µM,95% (active)
same,growth inhibition,[2]; [16],-3%
same,growth inhibition,[2]; [17],69%
same,growth inhibition,[2]; at 50.0 µM,93.5% (active)
same,growth inhibition,[3]; at 1.2 µM,0%
same,growth inhibition,[3]; at 3.7 µM,1%
same,growth inhibition,[3]; at 11.0 µM,0%
same,growth inhibition,[3]; at 33.0 µM,-1%
same,growth inhibition,[3]; at 100.0 µM,91% (active)
